Experimental data published in publication PMC8222333, “AsCas12a ultra nuclease facilitates the rapid generation of therapeutic cell medicines”.

B1: TAAA (dsDNA)
DNA 1: GCTATCTAGTGCTCAGTACGCACTGTAAAAGGAAACTTCTGGCAGGACCAGGTCATGAGATCGGAAGAGCACACGTCTGAACTCCAGTCA
DNA 2: TGACTGGAGTTCAGACGTGTGCTCTTCCGATCTCATGACCTGGTCCTGCCAGAAGTTTCCTTTTACAGTGCGTACTGAGCACTAGATAGC
RNA: AAUUUCUACUCUUGUAGAUAGGAAACUUCUGGCAGGACC
B2: TCCT (dsDNA)
DNA 1: GCTATCTAGTGCTCAGTACGCACTGTCCTAGGAAACTTCTGGCAGGACCAGGTCATGAGATCGGAAGAGCACACGTCTGAACTCCAGTCA
DNA 2: TGACTGGAGTTCAGACGTGTGCTCTTCCGATCTCATGACCTGGTCCTGCCAGAAGTTTCCTAGGACAGTGCGTACTGAGCACTAGATAGC
RNA: AAUUUCUACUCUUGUAGAUAGGAAACUUCUGGCAGGACC
B3: TCAA (dsDNA)
DNA 1: GCTATCTAGTGCTCAGTACGCACTGTCAAAGGAAACTTCTGGCAGGACCAGGTCATGAGATCGGAAGAGCACACGTCTGAACTCCAGTCA
DNA 2: TGACTGGAGTTCAGACGTGTGCTCTTCCGATCTCATGACCTGGTCCTGCCAGAAGTTTCCTTTGACAGTGCGTACTGAGCACTAGATAGC
RNA: AAUUUCUACUCUUGUAGAUAGGAAACUUCUGGCAGGACC
B4: TAGA (dsDNA)
DNA 1: GCTATCTAGTGCTCAGTACGCACTGTAGAAGGAAACTTCTGGCAGGACCAGGTCATGAGATCGGAAGAGCACACGTCTGAACTCCAGTCA
DNA 2: TGACTGGAGTTCAGACGTGTGCTCTTCCGATCTCATGACCTGGTCCTGCCAGAAGTTTCCTTCTACAGTGCGTACTGAGCACTAGATAGC
RNA: AAUUUCUACUCUUGUAGAUAGGAAACUUCUGGCAGGACC
B5: TCAC (dsDNA)
DNA 1: GCTATCTAGTGCTCAGTACGCACTGTCACAGGAAACTTCTGGCAGGACCAGGTCATGAGATCGGAAGAGCACACGTCTGAACTCCAGTCA
DNA 2: TGACTGGAGTTCAGACGTGTGCTCTTCCGATCTCATGACCTGGTCCTGCCAGAAGTTTCCTGTGACAGTGCGTACTGAGCACTAGATAGC
RNA: AAUUUCUACUCUUGUAGAUAGGAAACUUCUGGCAGGACC
B6: TATT (dsDNA)
DNA 1: GCTATCTAGTGCTCAGTACGCACTGTATTAGGAAACTTCTGGCAGGACCAGGTCATGAGATCGGAAGAGCACACGTCTGAACTCCAGTCA
DNA 2: TGACTGGAGTTCAGACGTGTGCTCTTCCGATCTCATGACCTGGTCCTGCCAGAAGTTTCCTAATACAGTGCGTACTGAGCACTAGATAGC
RNA: AAUUUCUACUCUUGUAGAUAGGAAACUUCUGGCAGGACC
B7: TCCG (dsDNA)
DNA 1: GCTATCTAGTGCTCAGTACGCACTGTCCGAGGAAACTTCTGGCAGGACCAGGTCATGAGATCGGAAGAGCACACGTCTGAACTCCAGTCA
DNA 2: TGACTGGAGTTCAGACGTGTGCTCTTCCGATCTCATGACCTGGTCCTGCCAGAAGTTTCCTCGGACAGTGCGTACTGAGCACTAGATAGC
RNA: AAUUUCUACUCUUGUAGAUAGGAAACUUCUGGCAGGACC
B8: TCCA (dsDNA)
DNA 1: GCTATCTAGTGCTCAGTACGCACTGTCCAAGGAAACTTCTGGCAGGACCAGGTCATGAGATCGGAAGAGCACACGTCTGAACTCCAGTCA
DNA 2: TGACTGGAGTTCAGACGTGTGCTCTTCCGATCTCATGACCTGGTCCTGCCAGAAGTTTCCTTGGACAGTGCGTACTGAGCACTAGATAGC
RNA: AAUUUCUACUCUUGUAGAUAGGAAACUUCUGGCAGGACC

The binders below were run against dAsCas12a Ultra (Acidaminococcus sp., UniProt U2UMQ6 1-1307, M537R;F870L;D908A;E993A;D1235A) (assay: Spec-seq (native PAGE EMSA with sequencing of bound and unbound); 25 mM Tris-HCl pH 7.4, 150 mM KCl, 5 mM MgCl2, 10% glycerol, 1 mM DTT, 40 ng/uL salmon sperm DNA; 400 nM Cas12a, 480 nM crRNA, 50 nM library, 37 C 1 h; native PAGE at room temperature; high values mean tight binding). Conditions: protein: recombinant.

Binder	binding signal [lnKA]
B1	-8.83
B2	-8.78
B3	-8.83
B4	-8.98
B5	-8.33
B6	-8.42
B7	-7.52
B8	-7.24

Each binder was assayed against dAsCas12a S542R (Acidaminococcus sp., UniProt U2UMQ6 1-1307, S542R;D908A;E993A;D1235A) in the same assay as above. Conditions: protein: recombinant.

Binder	binding signal [lnKA]
B1	-8.25
B2	-5.43
B3	-7.68
B4	-8.65
B5	-7.5
B6	-7.99
B7	-3.6
B8	-3.52

These binders were tested against d-enCas12a (Acidaminococcus sp., UniProt U2UMQ6 1-1307, E174R;S542R;K548R;D908A;E993A;D1235A) in the same assay as above. Conditions: protein: recombinant.

Binder	binding signal [lnKA]
B1	-5.38
B2	-3.98
B3	-5.65
B4	-5.31
B5	-5.3
B6	-3.27
B7	-3.12
B8	-2.15

Each binder was assayed against d-enCas12a-Ultra (Acidaminococcus sp., UniProt U2UMQ6 1-1307, E174R;S542R;K548R;M537R;F870L;D908A;E993A;D1235A) in the same assay as above. Conditions: protein: recombinant.

Binder	binding signal [lnKA]
B1	-3.04
B2	-0.951
B3	-3.39
B4	-3.33
B5	-3
B6	-1.25
B7	-0.639
B8	-0.457

The binders below were run against dAsCas12a E174R (Acidaminococcus sp., UniProt U2UMQ6 1-1307, E174R;D908A;E993A;D1235A) in the same assay as above. Conditions: protein: recombinant.

Binder	binding signal [lnKA]
B2	-8.39
B6	-8.04
B7	-7.89
B8	-6.64
